High-throughput results (PubChem)
Shiga inhibitor = Shiga toxin inhibition. 9.2% of 290,000 active. inhibition, % at 38.7 µM. Vero cells, Shiga toxin protein synthesis inhibition reporter; in the data active = inhibition mostly above about 28%, no sharp cut-off; inactive = mostly below about 43%; note: 0% is about no effect
Sm TGR inh = S. mansoni TGR enzyme inhibition; Q962Y6; purified TGR, DTNB reduction, TNB absorbance 405 nm; Potency, µM (top dose mostly 114 µM), inactives show at the top dose activity change, negative = inhibition, hits mostly inhibitors; 3% of 360,000 active; AID 485364; note: potency is the fitted concentration of half-maximal effect; % is set by controls: 0 for no effect and ±100 for the full control effect; nearly all actives have a fitted effect of over 60% in size
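First, TGR (20 nM dispensed) and NADPH were mixed with compound. Second, a 15 min room-temperature incubation followed. Third, further NADPH and then DTNB were added to start the reaction. Finally, TNB absorbance was monitored kinetically.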
Pf growth 48h = P. falciparum growth inhibition at 48 hours (one generation) | 5.9% of 310,000 active | P. falciparum luciferase growth in erythrocytes, 48 h | AID 504832 | Potency, µM (top dose mostly 28.7 µM), without a hit: at the highest dose activity change, negative = inhibition, hits mostly inhibitors; note: potency is the fitted concentration of half-maximal effect; % is set by controls: 0 for no effect and ±100 for the full control effect
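Luminescence readout; reporter = integrated firefly luciferase in P. falciparum. RBC culture at 2% hematocrit, 0.1% parasitemia final, 37 C/5% CO2; decreased signal taken as growth inhibition.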
Cycloheximide cs = counter-screen hit for Shiga toxin inhibitors, cycloheximide; cell reporter, cycloheximide protein synthesis inhibition counterscreen; max response, %; 12% of 300,000 active; AID 2314; in the data active = max response mostly above about 13%, no sharp cut-off; inactive = mostly below about 14%; note: read at 38.3 µM for the half of the compounds with a filed dose; 0% is about no effect
Pf growth 96h = P. falciparum growth inhibition at 96 hour, primary screen for plastid delayed-death inhibitors. P. falciparum luciferase reporter growth, 96 h. Potency, µM (highest dose often 28.7 µM), inactives show at the top dose activity change, negative = inhibition, actives largely listed as inhibitors. AID 504834. 6.9% of 320,000 active; note: potency is the fitted concentration of half-maximal effect; % is set by controls: 0 for no effect and ±100 for the full control effect
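Readout is luminescence from an integrated firefly luciferase in P. falciparum. Red cells, 2% hematocrit and 0.05% parasitemia final, were cultured with compound through two parasite generations (96 hours) at 37 C, 5% CO2.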
NS1 function inh = blocks influenza NS1 protein function | Potency, µM (highest dose often 46.1 µM), without a hit: top-dose activity, positive = more growth | 0.4% of 270,000 active; calls by dose curve; note: potency is the fitted concentration of half-maximal effect; actives are rising curves; nearly all actives have a fitted effect of over 50% in size
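Compounds were scored for reversing the slow growth caused by influenza A NS1 in S. cerevisiae, measured by optical density at 600 nm. Assay medium contained 2% galactose at pH 6.0; NS1-free yeast of the same strain were the positive control.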
An asterisk follows results filed as active; ? = inconclusive; . = no result shown; [ ] = remark or other dose. Sampled rows, rich in hits. Any-hit rate of the full collection: about 21%. Unless noted, calls come from the whole dose curve; as a rule, active = well fitted curve in the direction sought with a large enough effect; inconclusive = small, poorly fitted or top-dose-only effect, or another doubt; inactive = no such curve, though single readings can be large; an effect the other way counts as inactive or inconclusive.

SMILES	Shiga inhibitor	Sm TGR inh	Pf growth 48h	Cycloheximide cs	Pf growth 96h	NS1 function inh
Cc1ccc(C(=O)Nc2ccc(N3CCN(C)CC3)cc2)cc1C	80*	-7%	53%	32*	12µM*	5%
O=C(Nc1ccccn1)c1ccc(=O)[nH]n1	-7	15%	1%	7	.	4%
COc1ccccc1N1C(=O)C(Cl)=C(Nc2ccccc2O)C1=O	103*	8.9µM*	8%	32*	32%	.
COc1ccc(CCNCC(O)COc2cccc(C(C)=O)c2)cc1OC (stereo unspecified)	-5	?	-15%[0.00184 µM]	1	-27%	3%
CCC1=C(OC(=O)N(CC)CC)N2C(=O)OC(=NCCOC)[C@]2(Cc2ccccc2)[C@H]2C1=CC[C@H]1C(=O)NC(=O)[C@H]12	4	10%	9.3µM*	-6	?	-4%
CCC(=O)Nc1ccc(C)cc1-c1nc2ccccc2n(CC(=O)c2ccc(C)cc2)c1=O	.	-2%	.	.	.	.
CCOc1cc(CNc2nn[nH]n2)ccc1OCC(=O)NC(C)(C)C	-8	0%	-6%	-3	-26%	.
COc1ccc(OC)c(C(=O)CSc2nccc(-c3ccc(Br)cc3)n2)c1	13	2%	12µM*	-3	?	1%
CSc1ccc(C2C(C#N)=C(N)N(c3ccccc3)C3=C2C(=O)CCC3)cc1 (stereo unspecified)	-6	0%	13µM*	17	0%	-22%
CC(c1ccon1)N(C)C(=O)CCc1nnc(Cc2ccc(-c3ccccc3)cc2)o1 (stereo unspecified)	40	7%	?	16*	26%	-1%
O=C(N=C1SC2CS(=O)(=O)CC2N1c1cc(Cl)ccc1Cl)C1CCCO1 (stereo unspecified)	10	1%	50%	7	50%	-10%
COc1ccccc1C(=O)N/N=C/c1ccc2c(c1)OCO2	89*	-15%	95%	35*	-7%	-6%
CC(C)N(C(=O)CSc1nc2ccccc2n1Cc1ccc(F)cc1)C(C)C	-6	0%	4.7µM*	9	27%	-26%
CCOCCCNC(=O)Cn1ncc2c([nH]c3ccc(C)cc32)c1=O	.	1%	.	.	.	.
COc1ccc(N=Cc2ccc(-c3ccccc3)o2)cc1	11	4%	9%	16*	12µM*	-3%
CCN(CC(=O)Nc1c(F)cccc1F)C(=O)Cc1csc(-c2ccc(OC)c(OC)c2)n1	.	7%	0%	.	-5%	.
CCN(CCn1cccn1)C(=O)CC1C(=O)NCCN1CCc1ccccc1 (stereo unspecified)	13	?	?	6	13%	12%
Cn1cccc1/C=C1\SC(=Nc2cccc(O)c2)NC1=O	100*	?	2%	40*	?	1%
COc1cccc(-c2ccc(SCc3ccccn3)nn2)c1	77*	0%	111%	42*	97%	.
N=C1C(c2nc(-c3ccc(Cl)cc3)cs2)=C(O)CN1NC(=O)c1ccc(O)cc1	25	1%	-29%	23*	-19%	-4%
c1ccc(-c2nnc(N3CCCC3)nc2-c2ccccc2)cc1	-1	-8%	-15%	-2	-26%	-34%
COc1cc([N+](=O)[O-])ccc1NC(=O)N1CCC2(CC1)Nc1cc(F)ccc1-n1cccc12	.	2%	.	.	.	.
Cc1ccccc1NC(=O)/C(C#N)=C/c1ccc(Cl)cc1Cl	.	0%	.	.	.	.
NS(=O)(=O)c1ccc(CCNC(=O)c2ccc3c(c2)OCCO3)cc1	-16	11%	-17%	-6	-48%	.
COC(=O)c1ccc(N(CC(=O)NC2CCCC2)C(=O)c2ccc(C)s2)cc1	25	10%	?	-3	-19%	-11%
SMILES	Shiga inhibitor	Sm TGR inh	Pf growth 48h	Cycloheximide cs	Pf growth 96h	NS1 function inh
O=C(NCc1ccncc1)C(=O)Nc1nc2ccccc2s1	52*	8%	39%	42*	202%	-4%
Cc1cc(NC(=O)CSc2ccc3nnc(-c4ccccn4)n3n2)no1	-3	-1%	?	-1	12µM*	-5%
COc1ccc(-n2ncc3c(NCc4cccnc4)ncnc32)cc1	86*	0%	.	52*	213%	-2%
O=C(COc1ccc(Cl)cc1)NCc1ccncc1	-6	-5%	-4%	-2	-29%	.
CCOC(=O)C1CCN(c2cc(=O)n(C3CCCCC3)c(=O)[nH]2)CC1	-2	4%	2.9µM*	1	53%	-3%
COc1cccc(CCC(=O)Nc2cccc(S(=O)(=O)N3CCCC3)c2)c1OC	.	3%	9.3µM*	.	8.3µM*	.
Cc1ccc(/C=C(\C#N)c2nc3ccccc3[nH]2)s1	53*	24%	?	49*	1.7µM*	-57%
CC(NS(=O)(=O)c1ccc(OCC(=O)Nc2cccc([N+](=O)[O-])c2)cc1)c1ccccc1 (stereo unspecified)	-7	-1%	10µM*	-5	-34%	18%
COc1cc(C(=O)Nc2ccc3c(c2)C(=O)c2ccccc2C3=O)cc(OC)c1OC	12	-4%	-8%	-1	13%	-2%
COc1ccc(S(=O)(=O)N2CCCCC2)cc1NC(=O)CCCOc1ccc(C)cc1	.	-1%	10µM*	.	?	.
CN(C(=O)CSc1nnc(-c2ccc([N+](=O)[O-])cc2)o1)c1ccccc1	.	-4%	.	.	.	.
O=C(/C=C/c1ccc(F)cc1)NC(=S)Nc1ccccc1O	31	-8%	11%[0.00184 µM]	10	3%	-2%
COC(=O)N[C@@H]1C[C@H]2[C@@H]3CC[C@H]4C[C@@H](OC)CC[C@]4(C)[C@H]3CC[C@@]12C	.	-2%	?	.	?	.
COc1cc(O)c(C(CC(=O)N2CCN(c3ccccc3)CC2)c2cc(OC)c(OC)c(OC)c2)c(OC)c1 (stereo unspecified)	23	-4%	12µM*	0	10µM*	-11%
COc1ccc(NC(=O)COC(=O)C2CCC2)cc1Cl	-6	11%	81%	1	30%	-13%
CCCOc1ccc(Cc2c(Cl)nc(SC)nc2N(C)C)cc1	-11	0%	1%	0	?	-9%
COc1ccc(C(=O)NN=C2CCCC2)cc1OC	-2	-2%	17%	-2	?	0%
O=C(CSc1nnc(C2CCCCC2)n1-c1ccccc1)NCc1ccco1	-10	45µM*	-7%	9	33%	-1%
COCCCN=C1NN=C(c2cc(C)n(Cc3ccco3)c2C)CS1	127*	-6%	51%	40*	18%	?
Oc1[nH]c(=S)sc1C=C1N=c2ccccc2=N1	38*	-12%	71%	25*	43%	1%
CCOc1ccc(CCNC(=O)COC(=O)COc2ccc(Br)cc2)cc1OCC	-16	3%	?	-1	?	-36%
COc1ccccc1CN1CCNC(=O)C1CC(=O)O (stereo unspecified)	2	79µM*	-15%	0	30%	0%
